Measured values: PubChem BioAssay AID1259374 (The Scripps Research Institute Molecular Screening Center, 2018)
About 5,900 (0.91%) of roughly 650,000 compounds were called active. Shown is part of a subset that was picked to be rich in actives. Unmarked numbers belong to inactive results. Cut-off read from the data, not from the text of the source: active = inhibition above about 50%; inactive = the rest.

The compounds below were run against Microphthalmia-associated transcription factor (Homo sapiens) (UniProt O75030) (assay: MITF inhibitors, primary screen, biochemical, AlphaScreen, human (AID 1259374;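 note: 0% = vehicle wells with protein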)). Details: AlphaScreen MITF homodimerization, bead proximity signal; at 2.6 µM; stronger effect = higher value.
Sequence of Microphthalmia-associated transcription factor (Homo sapiens) (O75030 whole entry, looked up): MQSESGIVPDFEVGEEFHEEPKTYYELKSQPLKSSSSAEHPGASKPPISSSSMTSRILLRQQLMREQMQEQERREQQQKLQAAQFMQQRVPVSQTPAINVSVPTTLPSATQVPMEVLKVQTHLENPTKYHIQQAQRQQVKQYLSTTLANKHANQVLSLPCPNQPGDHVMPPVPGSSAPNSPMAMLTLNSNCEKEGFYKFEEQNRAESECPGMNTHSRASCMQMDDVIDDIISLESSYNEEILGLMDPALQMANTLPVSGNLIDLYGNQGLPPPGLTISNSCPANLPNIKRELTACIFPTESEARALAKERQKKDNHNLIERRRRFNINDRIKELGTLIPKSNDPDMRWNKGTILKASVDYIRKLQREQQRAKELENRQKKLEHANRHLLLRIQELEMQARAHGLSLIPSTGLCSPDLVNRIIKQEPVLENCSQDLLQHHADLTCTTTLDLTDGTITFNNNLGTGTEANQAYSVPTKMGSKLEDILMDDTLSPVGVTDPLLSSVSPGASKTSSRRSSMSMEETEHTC

| Compound | inhibition |
| --- | --- |
| CNC(=O)NC(=O)CSc1ncnc2sc(-c3ccccc3)cc12 | 9.51% |
| O=c1c2ccccc2nc(-c2ccc(Cl)cc2)n1CCCCOc1ccccc1F | -6.63% |
| OCCC1CN(Cc2ccc(F)c(F)c2)CCN1C1CCCC1 (stereo not drawn) | -7.36% |
| CCc1cccc(CC)c1-n1c(CNC(=O)Cc2ccccc2)nnc1SCC(=O)Nc1ccc(OC)cc1 | -9.51% |
| COc1ccc2[nH]c3c(c2c1)CCOC31CCN(C(=O)N[C@@H](C)c2ccccc2)CC1 | -20.6% |
| CSc1ccc(CCNC(=O)c2cc3ccccn3n2)cc1 | -9.21% |
| O=C(NCC1CCCO1)C1CCC(Cn2c(SCc3ccc([N+](=O)[O-])cc3)nc3ccccc3c2=O)CC1 (stereo not drawn) | 1.86% |
| O=C(c1ccc(-n2c(=S)[nH]c3ccccc3c2=O)cc1)N1CCN(C2CCCCC2)CC1 | 6.86% |
| COc1cc(/C=N/NC(=O)c2cccnc2)ccc1Oc1ccc([N+](=O)[O-])cc1[N+](=O)[O-] | 12.4% |
| COc1cc(/C=C/C(=O)OCC(N)=O)ccc1OCC#N | 6.64% |
| OC[C@@H]1CCCN1Cc1nc(-c2ccccn2)no1 | 7.1% |
| CCC(C)C(=O)NCc1nnc2n1CCN(Cc1cccnc1)CC2 (stereo not drawn) | 0.14% |
| CC1CN(CCOc2ccccc2[N+](=O)[O-])CC(C)O1 (stereo not drawn) | 50.7% (active) |
| COc1ccccc1-n1cnnc1SCC(=O)Nc1sc2c(c1C#N)CCCC2 | -6.73% |
| O=C(NCc1nnc2n1CCN(C1CCSCC1)CC2)c1c(F)cccc1F | 17.7% |
| O=C(c1ccc(C(=O)N2CCN(Cc3ccccc3)CC2)cc1)N1CCN(Cc2ccccc2)CC1 | 6.34% |
| CCN1CCN(CCCOc2ccc(C(C)=O)cc2OC)CC1 | 77.9% (active) |
| c1cncc(CCNc2ccc3ncc(-c4cccc5ccccc45)n3n2)c1 | -3.61% |
| CCN1CCN(CCOCCOc2ccc([N+](=O)[O-])cc2)CC1 | 72% (active) |
| CC(C)CO/N=C1\C[C@@H](O)[C@@H](O)[C@@H]2[C@@H]3C(=O)N(C[C@@H]4CCCO4)C(=O)[C@@H]3CC[C@@H]12 | -23% |
| c1ccc(-c2nnc3sc(-c4ccc5c(c4)OCCO5)nn23)cc1 | -0.82% |
| COc1cc(Nc2nc(Nc3cc(OC)c(OC)c(OC)c3)c3[nH]cnc3n2)cc(OC)c1OC | -7.41% |
| COc1cc(CN2CCN(Cc3cccnc3)CC2)cc(OC)c1OC | 80.7% (active) |
| Cc1cccnc1NC(=O)CSc1nnc(COc2ccc(C(C)C)cc2)n1C | 53.7% (active) |

| Compound | inhibition |
| --- | --- |
| Cc1c(C(=O)N2CCN(c3ccc(F)cc3)CC2)sc2ncn(CC(=O)N3CCC(C)CC3)c(=O)c12 | 9.34% |
| COCCCNC(=O)Nc1ccc(Cl)c(Cl)c1 | 9.41% |
| Cc1ccc(C)c(N2CCN(Cc3nnnn3Cc3ccc(F)cc3)CC2)c1 | 13.1% |
| CCOc1cccc(/C=N/NC(=O)c2ccc(C)nc2)c1O | 49.4% |
| CCOC(=O)N1CCC(N(CCN(C)C)C(=S)Nc2cccc(F)c2)CC1 | -2.5% |
| Cc1ccc(OCC(=O)N2CCC(C(=O)O)CC2)cc1C | 6.47% |
| Cc1c(Cl)cccc1NC(=O)c1cc(S(=O)(=O)N2CCC(C)CC2)ccc1F | 1.77% |
| CCCCCCC1CCC(C(=O)Oc2ccc(C(=O)OCC)cc2)CC1 (stereo not drawn) | 7.45% |
| COc1ccc(CCN2CCC(c3nc(-c4ccc5c(c4)OCO5)no3)CC2)cc1OC | 7.81% |
| Cc1c(Cl)cccc1NC(=S)NCC(c1cccnc1)N1CCOCC1 (stereo not drawn) | 7.47% |
| c1cc2c(cc1Cn1nnnc1CN1CCN(C3CCCC3)CC1)OCO2 | 7.92% |
| CCOc1ccc(-c2ccc(C)c(NC(=O)c3cccs3)c2)nn1 | 0.28% |
| Oc1c(CN2CCCC2)cc(COCc2ccccc2)c2cccnc12 | 74.4% (active) |
| O=C(N/N=C/c1ccc([N+](=O)[O-])cc1)c1cccc(I)c1 | 10.1% |
| CCS(=O)(=O)N1CCN(C2CCCCC2C)CC1 (stereo not drawn) | 51.2% (active) |
| CC1=CCC(C(=O)O)(C(=O)N/N=C/C2=C(O)CC(C)(C)CC2=O)CC1c1ccccc1 (stereo not drawn) | 45.2% |
| COc1ccc(N2CCN(Cc3coc4ccc(Cl)cc4c3=O)CC2)cc1 | 10.4% |
| CC(C)Oc1ccccc1/C=C(\C#N)C(=O)Nc1ccccc1 | -0.06% |
| C=CCOc1ccc(/C=C2\SC(=S)NC2=O)cc1 | 12.6% |
| COc1ccc(OC(=O)c2cccc(C(=O)OC(C)C)n2)cc1 | 7.42% |
| NC(=O)COC(=O)/C=C/c1ccc(I)o1 | 52.1% (active) |
| CCOC(=O)c1c(NC(=O)c2ccc(OC)cc2OC)sc(C(C)=O)c1C | 7.53% |
| O=C1Nc2c(Cl)cc(Cl)cc2/C1=N\N=C\c1ccc(O)c(O)c1O | 80.2% (active) |
| CN(C)c1cccc(Nc2ccc(-c3cccc(C=O)c3)cn2)c1 | 50.8% (active) |

| Compound | inhibition |
| --- | --- |
| CSc1ccccc1C(=O)NCc1c(C)ncc2c1CCN(C(=O)c1cc(C)oc1C)C2 | 12.3% |
| CCCCSc1nnc(CNC(=O)Cc2ccccc2)n1-c1ccc(Cl)c(Cl)c1 | 15.1% |
| C/C(=N\Nc1nc(C(C)(C)C)cs1)c1ccccc1O | 6.2% |
| Cc1cc(C)c(NS(=O)(=O)c2ccc3c(c2)n(C)c(=O)c(=O)n3C)c(C)c1 | 4.25% |
| CCCC(C(=O)O)N1C(=O)/C(=C/C=C/c2ccco2)SC1=S (stereo not drawn) | 63.6% (active) |
| O=S(=O)(c1ccc(Br)c2ccccc12)N1CCN(Cc2ccccc2)CC1 | 7.47% |
| CCN(CC)S(=O)(=O)c1ccc(C(=O)NCCO)cc1 | -0.2% |
| CCOC(=O)C1CCCN(Cc2ccc(F)cc2)C1 (stereo not drawn) | 12.6% |
| CNC(=O)c1ccccc1Nc1cc(Nc2ccc(N3CCOCC3)cc2OC)ncc1F | 4.9% |
| CN1CCN(CCC(=O)N/N=C/c2ccsc2)CC1 | 53.5% (active) |
| CN(C)/N=C/C=C1\CCC/C(=C\C=N\N(C)C)C1=O | 17.4% |
| COc1ccc2c(c1)CC(C(=O)Nc1ccc(-c3cn[nH]c3)cc1OCC(N)=O)CO2 (stereo not drawn) | 52.7% (active) |
| NC(=O)CC[C@H](NC(=O)c1ccc(F)cc1)C(=O)OCC(=O)c1ccccc1 | 1.49% |
| COc1cc(CN2CCN(CCO)CC2)c([N+](=O)[O-])cc1OC | 13.5% |
| O=C1O/C(=C(\c2cccc3ccccc23)[N+](=O)[O-])c2ccccc21 | 7.98% |
| COc1ccc(CNc2ccc3ncc(-c4cccc(O)c4)n3n2)cc1 | -19% |
| Oc1cccc(/C=N/Nc2ccc(Cl)nn2)c1O | 89.8% (active) |
| Cc1cc(OCC(O)CN2CCCC2)ccc1Cl (stereo not drawn) | 8.73% |
| CCN(CC(=O)NCc1ccc(Cl)cc1)Cn1nnc2ccccc21 | 85.1% (active) |
| C=CCc1ccc(OCCN2CC(C)OC(C)C2)c(OC)c1 (stereo not drawn) | 34.3% |
| O=C(CC1(c2ccccc2F)CC(=O)N(C2CCCCC2)C1=O)N1CCOCC1 (stereo not drawn) | -8.12% |
| O=C(NC1CSC/C1=N\Nc1cc([N+](=O)[O-])cc([N+](=O)[O-])c1)c1ccccc1 (stereo not drawn) | 18% |
| CN1CCN(S(=O)(=O)c2ccc(F)c(Cl)c2)CC1 | 19.5% |
| CN1C(=O)CSC1=Nc1ccc(Cl)c(Cl)c1 | -5.98% |

| Compound | inhibition |
| --- | --- |
| Cc1ccc(/C=C2/C(=O)N(C)C(=S)N(c3ccccc3)C2=O)s1 | 23.2% |
| NC(=O)c1ccccc1NC(=O)CNCc1ccco1 | -15.5% |
| COCCCN1C(=O)c2cccc3cccc(c23)C1=O | 1.36% |
| Cc1cc(C(C)(C)C)ccc1OCCN1CCNCC1 | 52.3% (active) |
| C#CC(C)(C)OC(=O)C1C2C=CC(C2)C1C(=O)O (stereo not drawn) | 21.6% |
| Cc1nc(C(C)N(C)C(=O)Cn2cc(NC(=O)CCOc3ccccc3)cn2)c(C)s1 (stereo not drawn) | -7.45% |
| CNC(=O)c1c(NC(=O)C2CCCCC2)sc2c1CCC(C)C2 (stereo not drawn) | -7.36% |
| O=C(OCC(=O)N1CCN(C(=O)c2ccco2)CC1)c1ccc(O)cc1 | -0.03% |
| CCc1nnc(NC(=O)CSc2nnc(-c3ccccn3)n2-c2ccccc2C)s1 | 1.39% |
| O=C(NCc1ccccc1)NC(=O)c1cccnc1 | 22.7% |
| COC(=O)c1sc(NC(=O)c2ccccc2C)c(C#N)c1C | 58.6% (active) |
| COc1ccc(N2CCN(Cc3ccc(Br)s3)CC2)cc1 | 71.6% (active) |
| COC(=O)c1ccccc1NC1=C/C(=N/S(=O)(=O)c2ccccc2)c2ccccc2C1=O | 23.4% |
| O=CN1CCN(S(=O)(=O)c2ccccc2[N+](=O)[O-])CC1 | -7.16% |
| Cc1cccc(N2C(=O)NC(=O)/C(=C\c3ccc(C)o3)C2=O)c1 | 2.19% |
| Cc1nc2c(c(=O)[nH]1)C(c1ccc(Cl)c(Cl)c1)C(C#N)=C(N)O2 (stereo not drawn) | 3.39% |
| O=C(Nc1cccc(N2CCC(N(CC3CCC3)CC3CCCO3)CC2)c1)c1cccnc1 (stereo not drawn) | 21.5% |
| O=C(Cc1ccccc1[N+](=O)[O-])NNC(=O)Nc1ccccc1C(F)(F)F | 13.8% |
| COc1cc(C(=O)N2CCCC2)c([N+](=O)[O-])cc1OC | 9.4% |
| Cc1ccc(CN2CCN(Cc3ccncc3)CC2)cc1 | 77.5% (active) |
| Cc1ccc(-c2n[nH]c(CNC(=O)c3cnccn3)n2)cc1 | 1.68% |
